ALDH1A1 inh: qHTS Assay for Inhibitors of Aldehyde Dehydrogenase 1 (ALDH1A1); Aldehyde dehydrogenase 1A1 (Homo sapiens), P00352; Purified ALDH1A1, NADH fluorescence, propionaldehyde substrate; Potency, µM (top dose mostly 75.3 µM), inactives show at the top dose activity, negative = inhibition, hits mostly inhibitors; 7.3% of 220,000 active; AID 1030, 2008;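 also: potency is read from the fitted curve at half-maximal effect; plate controls were no enzyme wells and a reference inhibitor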
Target sequence (P00352 whole entry, looked up): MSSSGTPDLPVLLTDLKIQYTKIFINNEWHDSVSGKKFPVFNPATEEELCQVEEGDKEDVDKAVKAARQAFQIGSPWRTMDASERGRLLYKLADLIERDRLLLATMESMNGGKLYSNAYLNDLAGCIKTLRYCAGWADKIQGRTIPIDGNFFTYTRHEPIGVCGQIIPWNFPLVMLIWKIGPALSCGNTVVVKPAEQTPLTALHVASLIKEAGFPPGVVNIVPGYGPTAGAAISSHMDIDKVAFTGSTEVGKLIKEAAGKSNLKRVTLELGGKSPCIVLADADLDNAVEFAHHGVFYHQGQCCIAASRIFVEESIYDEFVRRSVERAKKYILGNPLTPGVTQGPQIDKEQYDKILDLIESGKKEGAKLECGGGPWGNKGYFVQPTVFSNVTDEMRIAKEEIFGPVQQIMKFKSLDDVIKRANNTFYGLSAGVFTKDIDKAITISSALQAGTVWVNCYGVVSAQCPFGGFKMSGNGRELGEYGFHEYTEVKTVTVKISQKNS
JMJD2E inh: qHTS Assay for Inhibitors of Human Jumonji Domain Containing 2E (JMJD2E); 1.6% of 230,000 active; Potency, µM (top dose mostly 57.1 µM), without a hit: at the highest dose activity change, negative = inhibition, usual class: inhibitors; JMJD2E catalytic domain, FDH-coupled NADH fluorescence (FDH is formaldehyde dehydrogenase);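 also: potency is read from the fitted curve at half-maximal effect; 0% = wells with enzyme and -100% = buffer wells without enzyme; nearly all actives have a fitted effect of over 50% in size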
HttQ103 aggreg: qHTS Multiplex Assay to Identify Dual Action Probes in a Cell Model of Huntington: Aggregate Formation (GFP); PC12 HttQ103-GFP aggregates, Acumen cytometry, 40 h; Potency, µM (series often up to 46.1 µM), inactives show at the top dose activity change, negative = inhibition, hits mostly inhibitors; 1.1% of 220,000 active; active = well fitted curve in the direction sought with a large enough effect; inconclusive = small, poorly fitted or top-dose-only effect, or another doubt; inactive = no such curve, though single readings can be large; an effect the other way counts as inactive or inconclusive; also: potency is read from the fitted curve at half-maximal effect; % is scaled to controls: 0 for no effect and ±100 for the full control effect; nearly all actives have a fitted effect of over 60% in size
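Quantitative HTS on tebufenozide-induced (100 nM) PC12 cells stably expressing polyQ103 Huntingtin exon 1–GFP. Reduction of bright GFP aggregates, detected by laser scanning cytometry after lysis, identified actives across the titration.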
HPGD inh: qHTS Assay for Inhibitors of HPGD (15-Hydroxyprostaglandin Dehydrogenase); 4.3% of 150,000 active; purified HPGD, NADH fluorescence kinetic, PGE2 substrate; Potency, µM, inactives show at the top dose activity change, negative = inhibition, actives largely listed as inhibitors; 15-hydroxyprostaglandin dehydrogenase [NAD(+)] (Homo sapiens), P15428; also: potency is read from the fitted curve at half-maximal effect; % is scaled to controls: 0 for no effect and ±100 for the full control effect
Target sequence (P15428 whole entry, looked up): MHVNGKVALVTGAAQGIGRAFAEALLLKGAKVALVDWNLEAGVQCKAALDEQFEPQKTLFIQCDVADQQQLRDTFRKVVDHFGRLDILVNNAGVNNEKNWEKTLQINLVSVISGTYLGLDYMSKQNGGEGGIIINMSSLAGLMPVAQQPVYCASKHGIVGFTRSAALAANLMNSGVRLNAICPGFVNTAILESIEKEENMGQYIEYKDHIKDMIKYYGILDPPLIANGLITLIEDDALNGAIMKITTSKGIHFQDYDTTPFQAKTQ
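20 nM HPGD preincubated 15 min at room temperature with compound in 50 mM Tris-HCl pH 8, 0.01% Tween 20. Started with 1 mM NAD+ and 30 uM prostaglandin E2; NADH fluorescence (360/450 nm) read 5 times over 30-s intervals, last minus first.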
HTT ATP protect: qHTS Multiplex Assay to Identify Dual Action Probes in a Cell Model of Huntington: Cytoprotection (ATP) | AID 1471, 2008 | PC12 HTT-Q103 induced, cytoprotection, ATP luminescence, 40 h | Potency, µM (series often up to 56.4 µM), for inactives: cytoprotection (ATP increase), most hits filed as activators | 0.14% of 230,000 active; active = well fitted curve in the direction sought with a large enough effect; inconclusive = small, poorly fitted or top-dose-only effect, or another doubt; inactive = no such curve, though single readings can be large; an effect the other way counts as inactive or inconclusive; also: potency is read from the fitted curve at half-maximal effect; % of control where 0% means no effect; nearly all actives have a fitted effect of over 45% in size
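Stable PC12 Q103-GFP cells in serum-supplemented, phenol red-free DMEM; induction by tebufenozide at 100 nM final; compound dose series; cell viability quantified luminescently from ATP.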
CBFb RUNX1 block: qHTS Assay for Compounds Blocking the Interaction Between CBF-beta and RUNX1 for the Treatment of Acute Myeloid Leukemia. AlphaScreen CBFb-His/RUNX1-biotin binding, biochemical. Potency, µM (titrated, usually from 59.8 µM), without a hit: at the highest dose activity, negative = inhibition, usual class: inhibitors. 230,000 tested, under 10 active. AID 1477, 2009; active = well fitted curve in the direction sought with a large enough effect; inconclusive = small, poorly fitted or top-dose-only effect, or another doubt; inactive = no such curve, though single readings can be large; an effect the other way counts as inactive or inconclusive; also: % of control where 0% means no effect
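His-tagged CBF-beta and biotinylated RUNX1 (30 nM each) were premixed 20 min at room temperature, exposed to compound for 15 min, then given nickel-chelate and streptavidin AlphaScreen beads (50 ng each). After 90 min, AlphaScreen signal was read.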
Active calls of the source: *; i = inactive; ? = inconclusive; . = no result shown; ! = not active in a repeat; [ ] = dose if it differs, or a comment. Hits are enriched below; roughly 9.8% of the tested compounds scored in any of these assays. Unless noted, calls follow the shape of the dose curve; as a rule, active = well fitted inhibition curve with a large enough effect (not every such curve was filed as active); inconclusive = small, poorly fitted or top-dose-only effect, or another doubt; inactive = no such curve, though single readings can be large or run the other way.

SMILES	ALDH1A1 inh	JMJD2E inh	HttQ103 aggreg	HPGD inh	HTT ATP protect	CBFb RUNX1 block
O=C(/C=C/c1ccc2c(c1)OCO2)Nc1cccnc1	?	?	25.3%	.	-26.5%[10 µM]	7.1%
CCOC(=O)C1(Cc2ccc(OC)cc2)CCN(C(=O)CN2CCN(CC)CC2)CC1	25.1µM*	2.4%	6.3%	.	-33.1%	6.2%
O=C(O)CSC1CC(=O)N(c2cccc(Cl)c2)C1=O (configuration not stated)	10µM*	-1.1%	14.8%	-3.1%	27.9%	-12.4%
CC(C)(C)OC(=O)NCCc1nnc(SCC(=O)c2ccc(Cl)cc2)o1	12.6µM*	7.1%	-4.7%	-15.2%	3.9%[10 µM]	3.3%
O=C(NCc1ccccc1Cl)C1CCN(C(=O)c2sccc2-n2cccc2)CC1	1.41µM*	-6.8%	-10.2%	-4.6%	1.7%	2.1%
CCOC(=O)C(CCc1ccccc1)NC(C)C(=O)N1Cc2ccccc2CC1C(=O)O (configuration not stated)	-8.0%	-0.8%	12.9%	-7.3%	-33.8%	11.5%
O=C1SC(SC(=Nc2ccccc2)Nc2ccccc2)C(=O)N1c1ccccc1 (configuration not stated)	25.1µM*	2.5%	15.3%	-12.4%	.	-11.2%
CC(=O)c1ccc(NC(=O)/C(Cl)=C/c2ccccc2)cc1	-3.1%	3.9%	15.2%	.	-18.9%	-2.9%
COC(=O)C(O)C1C(C)(C)C(OC(C)=O)C2CC3=C4CC(=O)OC(c5ccoc5)[C@]4(C)CCC3[C@@]1(C)C2=O (some centres not stated)	-0.4%	6.1%	.	-5.8%	?	-5.0%
COCCOc1nc2c(c(=O)n(C)c(=O)n2C)n1Cc1cccc(OC)c1	?	2.7%	8.91µM*	-1.7%	9.5%	-0.7%
CC(C)(C)C1CCC2(CC1)SCC(=O)N2c1ccccc1 (configuration not stated)	?	2.3%	7.1%	-7.4%	-13.0%	3.3%
O=Cc1ccc2oc3nc4n(c(=O)c3c(=O)c2c1)CCCS4	2.51µM*	-24.4%	14.0%[9.22 µM]	?	7.2%	-21.1%
COC(=O)Cc1ccc(NC(=S)N2CCCCC2C)cc1 (configuration not stated)	14.4%	0.5%	6.1%	.	-6.0%[10 µM]	3.5%
O=C(Cc1ccccc1)NC(=S)Nc1ccc2oc(-c3ccccc3)nc2c1	22.4µM*	?	-9.6%	?	-1.8%[10 µM]	1.8%
CCn1c(-c2ccccc2)c(C(=O)CC#N)c2ccccc21	?	?	-1.6%	.	0.0%	-6.2%
Cn1cnnc1SCC(=O)c1ccc(O)c(O)c1	-6.9%	10µM*	17.2%	.	.	-2.6%
O=C(O)c1ccccc1C(=O)N1CCN(c2ccccc2)CC1	15.8µM*	5.2%	-1.8%	-12.3%	12.8%[10 µM]	17.5%
C[C@@H]1C=CCC(=O)OC[C@H](C)C(=O)OC[C@H]2O[C@H]1C=C[C@@H]2O	1.3%[13.5 µM]	.	.	.	?	6.6%[13.1 µM]
CCCS(=O)(=O)N1CCC(C(=O)NC2CCC(C)CC2)CC1 (configuration not stated)	12.6µM*	-4.6%	14.0%	.	-2.5%	-3.8%
CCCc1cc(=O)[nH]c(-n2[nH]c3c(c2=O)CCCC3)n1	23.8µM*	8.1%	4.5%	22.4µM*	-4.8%	0.1%
NC(=O)C1CCN(CCC(=O)Nc2ccc(Br)cc2)CC1	i	?	.	-20.2%	0.112µM*	-4.1%
COc1ccc(NC2c3ccccc3C(=O)N2c2ccccn2)cc1 (configuration not stated)	.	?	-2.3%[9.22 µM]	.	6.1%[10 µM]	-4.6%
O=C(CN1C(=O)S/C(=C\C=C\c2ccccc2)C1=O)Nc1ccc(C(=O)O)cc1	12.6µM*	-7.5%	14.7%[9.22 µM]	.	-7.5%[10 µM]	8.9%
C/C=C/c1ccc(OCCCNC2CCCC2)c(OC)c1	28.2µM*	-22.9%	7.0%	-5.6%	2.0%	-2.6%
Cc1ccc2nc(Cl)c(/C=N/Nc3ccc(C(=O)O)cc3)cc2c1	.	-2.2%	25.3%[9.22 µM]	.	-84.5%[10 µM]	12.8%
SMILES	ALDH1A1 inh	JMJD2E inh	HttQ103 aggreg	HPGD inh	HTT ATP protect	CBFb RUNX1 block
CCOC(=O)c1ccc(NC(=O)CC2C(=O)N(c3ccc(F)cc3)C(=O)N2CCC(C)C)cc1 (configuration not stated)	?	-0.3%	13.0%	-15.1%	-9.2%	5.5%
COc1ccc(C(CC(=O)N2CCCC(C)C2)c2c(OC)cc(OC)c3ccc(=O)oc23)cc1 (configuration not stated)	.	?	-11.9%[9.22 µM]	.	-9.5%[10 µM]	-5.7%
COc1ccc(NS(=O)(=O)c2ccc(NS(=O)(=O)c3ccc(C)cc3)cc2)nn1	12.6µM*	6.6%	-2.6%	-12.2%	-14.5%[10 µM]	3.4%
Cc1noc(C)c1COC(=O)Cc1ccc(Cl)c(Cl)c1	8.0%	3.1%	0.794µM*	-5.0%	-16.2%[0.074 µM]	8.0%
CCS(=O)(=O)CCSc1nc2ccccc2o1	3.8%	2.0%	0.2%	-6.8%	-3.5%	7.7%
O=S1(=O)CCC(N=Nc2c(O)n(Cc3ccccc3)c3ccccc23)C1 (configuration not stated)	.	-0.6%	2.6%[9.22 µM]	.	25.8%[10 µM]	-10.1%
Cc1ccc(S(=O)(=O)NNC(=O)c2sc3nc(C)cc(C)c3c2-n2cccc2)cc1	0.141µM*	5.8%	-0.1%	-4.9%	18.0%[10 µM]	10.4%
Cn1cccc1/C=N/n1c(-c2ccc(Cl)cc2Cl)n[nH]c1=S	?	-1.7%	2.8%	12.6µM*	?	-1.8%
CC(=O)c1cccc(NC(=O)COc2cc3oc(=O)c(CC(C)O)c(C)c3cc2Cl)c1 (configuration not stated)	?	6.6%	3.55µM*	?	13.7%[10 µM]	-5.1%
O=C1c2ccccc2C(=O)C1c1ccc2ccccc2n1	25.1µM*!	4.5%	-9.4%	-3.9%	-82.1%	9.2%
CCCN1C(=O)S/C(=C/c2ccc(N3CCOCC3)o2)C1=O	.	8.91µM*	6.7%[9.22 µM]	.	1.4%[10 µM]	4.9%
Cc1ccc(N2CCN(C(=S)c3ccc(-c4ccccc4[N+](=O)[O-])o3)CC2)cc1	.	-1.4%	14.6%[9.22 µM]	.	14.4%[10 µM]	.
CC(C)(C)Nc1nc(N2CCCC2)nc(N2CCCC2)n1	0.501µM*	-3.4%	9.1%	-6.5%	-44.0%	-0.8%
Cc1ccc(N2C(=O)[C@@H]3[C@H](C2=O)[C@H]2C=C(C(=O)c4ccccc4)C=CN2[C@@H]3C(=O)c2ccc(Cl)cc2)cc1	25.1µM*	-26.3%	18.7%	39.8µM*	-5.3%[10 µM]	-1.1%
CCN(CC(=O)Nc1ccc(Br)c(C)c1)CC(=O)NC(C)C	-8.6%	-1.4%	-24.2%	.	-10.0%	12.7%
COc1ccc(C2/C=C\CN(C(=O)NC(C)C)CC(=O)N2Cc2ccc(F)cc2)cc1 (configuration not stated)	.	-2.7%	0.6%[9.22 µM]	.	-0.7%[10 µM]	-4.5%

Screening data from PubChem BioAssay.
